Sampled rows, rich in hits. Any-hit rate of the full collection: about 10%.
RORgamma inh = ROR gamma (mouse) transcription inhibition; P51450; Drosophila S2 Gal4-RORgamma UAS-luciferase reporter, 20 h; Potency, µM (doses to about 53.6 µM), for inactives: top-dose activity change, negative = inhibition, most hits filed as inhibitors; 5.4% of 310,000 active; note: % is set by controls: 0 for no effect and ±100 for the full control effect; nearly all actives have a fitted effect of over 60% in size
Target sequence (P51450 whole entry, looked up, the tested form may be a part): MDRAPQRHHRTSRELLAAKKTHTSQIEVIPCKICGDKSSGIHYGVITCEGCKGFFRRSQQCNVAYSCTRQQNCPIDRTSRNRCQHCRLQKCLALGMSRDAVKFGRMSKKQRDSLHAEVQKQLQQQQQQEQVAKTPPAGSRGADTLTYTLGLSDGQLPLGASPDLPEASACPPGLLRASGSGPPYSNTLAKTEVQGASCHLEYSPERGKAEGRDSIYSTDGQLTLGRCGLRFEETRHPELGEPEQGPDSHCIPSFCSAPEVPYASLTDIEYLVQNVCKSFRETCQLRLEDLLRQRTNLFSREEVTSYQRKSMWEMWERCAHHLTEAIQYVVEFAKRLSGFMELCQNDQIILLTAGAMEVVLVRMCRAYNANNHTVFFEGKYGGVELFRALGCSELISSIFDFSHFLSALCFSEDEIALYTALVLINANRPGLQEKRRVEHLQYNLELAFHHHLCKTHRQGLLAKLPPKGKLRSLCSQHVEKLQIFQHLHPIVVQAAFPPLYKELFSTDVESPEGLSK
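Stable Schneider cell line, Gal4 DNA-binding domain fused to ROR gamma, UAS-luciferase. Cmpd 1 hr RT → CuSO4 700 uM final → 20 hr RT → luciferase reagent 10 min → luminescence.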
MCF10A rerep = inducers of DNA re-replication in MCF 10A breast cells; AID 624296; Potency, µM (top dose mostly 46.1 µM), for the others: at the top dose activity, positive = re-replication, most hits filed as activators; 2.9% of 350,000 active; MCF 10A DNA re-replication, Hoechst nuclear intensity, 48 h; note: % of control where 0% means no effect; nearly all actives have a fitted effect of over 50% in size
KB-3-1 tox = KB-3-1 parental cell cytotoxicity; 1.4% of 400,000 active; AID 1347075; KB-3-1 viability, CellTiter-Glo ATP luminescence, 72 h; Potency, µM (top dose mostly 46.1 µM), actives largely listed as cytotoxic; note: % is set by controls: 0 for no effect and ±100 for the full control effect; nearly all actives have a fitted effect of over 60% in size
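Luminescent ATP read-out (CellTiter-Glo) measures survival of drug-naive KB-3-1 cells after 72 h compound exposure at 37 °C. Titration series was screened from lowest to highest concentration, with DMSO vehicle plates as background controls.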
Gal4-VP16 FLuc = Gal4-VP16 reporter inhibition counter-screen; Drosophila S2 Gal4-VP16 UAS-luciferase, luminescence, 20 h; Potency, µM (top dose mostly 53.6 µM), for the others: at the top dose activity, negative = inhibition, actives largely listed as inhibitors; 3.5% of 310,000 active;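 note: Gal4-VP16 expression switched on by copper sulfate through the metallothionein promoter; % is set by controls: 0 for no effect and ±100 for the full control effect; nearly all actives have a fitted effect of over 50% in size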
KB-V1 MDR tox = kills drug-selected multidrug resistant KB-V1 cells. KB-V1 MDR cells viability, CellTiter-Glo, 72 h. Potency, µM (highest dose often 46.1 µM), actives largely listed as cytotoxic. 3.4% of 400,000 active. AID 1347076; note: % is set by controls: 0 for no effect and ±100 for the full control effect; nearly all actives have a fitted effect of over 60% in size
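Compound-treated KB-V1 multidrug-resistant cells, 72 h, 37 degrees C; viability by CellTiter-Glo. Fitted qHTS curves give the values.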
SW480 rereplic = induces DNA re-replication in SW480 colon adenocarcinoma cells | SW480 DNA re-replication, Hoechst DNA content imaging, 48 h | Potency, µM (titrated, usually from 46.1 µM), without a hit: at the top dose re-replication activation, actives largely listed as activators | 1.8% of 340,000 active; note: % of control where 0% means no effect; nearly all actives have a fitted effect of over 55% in size
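Image-based read-out: total Hoechst fluorescence of nuclei (405 nm excitation, 500-530 nm emission), with hits raising the fraction of high-intensity nuclei. SW480 colon cells incubated 48 hr with compounds at 37 C.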
An asterisk follows results filed as active; i = inactive; ? = inconclusive; . = not tested or not shown; [ ] = another dose, or the depositor's remark. Calls come from the whole dose curve; as a rule, active = well fitted curve in the direction sought with a large enough effect; inconclusive = small, poorly fitted or top-dose-only effect, or another doubt; inactive = no such curve, though single readings can be large; an effect the other way counts as inactive or inconclusive. Potency is the fitted concentration of half-maximal effect.

SMILES | RORgamma inh | MCF10A rerep | KB-3-1 tox | Gal4-VP16 FLuc | KB-V1 MDR tox | SW480 rereplic
O=C(Nc1cccc2ccccc12)c1ccc([N+](=O)[O-])s1 | -30.0% | ? | i | ? | i | ?
CC(C)CN(C(=O)C1CCCO1)c1c(N)n(CC(C)C)c(=O)[nH]c1=O (centres undefined) | . | -2.8% | i | . | i | -5.7%
O=C1C(Cc2c[nH]c3ccccc23)NC(=S)N1C1CCCCC1 (centres undefined) | 20µM* | 6.6% | i | ? | ? | 8.0%
O=c1[nH]n2c(=O)c3c([nH]c2c1N=Nc1cccc(C(F)(F)F)c1)CCCC3 | -24.1% | 15.9% | i | ? | ? | -3.2%
Cc1ccc(Cl)cc1N1CCN(C(=O)CCCn2c(=O)c3cccn3c3cccnc32)CC1 | 40.5% | 16.4µM* | i | -18.4% | ? | ?
COc1cc(C(=S)N2CCOCC2)ccc1OC(=O)c1ccccc1C | ? | 5.6% | i | -7.4% | i | 18.4µM*
Cc1nnc(N/N=C/c2ccc(-c3ccc(Br)cc3)o2)n1N | 3.16µM* | ? | i | 8.91µM* | i | 4.8%
CCCCCCCOC(=O)C[N+](C)(C)CCOC1CC2CCC1(C)C2(C)C (centres undefined) | ? | ? | 20.6µM* | 12.6µM* | i | ?
O=C(Nc1nc2c(s1)CCc1ccccc1-2)c1cccs1 | 10µM* | ? | ? | -27.0% | ? | 5.7%
Cc1ccc2nc(-c3ccccc3)cc(C(=O)Nc3cccnc3)c2c1 | . | 9.7% | i | . | 2.91µM* | -0.7%
CC(=O)c1cccc(-c2ccnc3c2CC(C(=O)NCCC(F)(F)F)O3)c1 (centres undefined) | . | . | 7.31µM* | . | ? | .
Cc1c(/C=C(\C#N)C(=O)Nc2cccc(Cl)c2)c2ccccc2n1Cc1ccccc1Cl | . | . | ? | . | i | .
CC(=O)c1ccc2c(c1)C1C=CCC1C(c1ccncc1)N2 (centres undefined) | -20.8% | -8.8% | ? | 8.5% | 23.1µM* | -1.6%
COc1cccc(NC(=S)N2CCN(Cc3ccccc3)CC2)c1 | ? | 6.9% | i | 20µM* | i | -0.2%
CCCNc1nc(N)nc(-c2cc(Cl)ccc2OC)n1 | 13.6% | 6.4% | i | 19.4% | i | -7.5%
Cc1cccc(N2CCN(c3ccc4cc(S(=O)(=O)N5CCC(C)CC5)ccc4n3)CC2)c1C | . | . | i | . | i | .
c1csc(CNc2ncnc3sccc23)c1 | . | 17.4% | i | . | i | 7.2%
COc1ccc(CN(C)c2ccc(-c3nc(-c4ccc(OC)c(OC)c4)no3)cc2[N+](=O)[O-])cc1 | . | . | i | . | i | .
CN(C)c1ccc(-c2ccnc3c2CC(C)(C(=O)NCc2cccs2)O3)cc1 (centres undefined) | . | . | ? | . | i | .
CC(=O)N1CCN(c2ccc(NC(=O)c3ccc(C)cc3)cc2)CC1 | -1.2% | 3.4% | i | 3.4% | 18.4µM* | -4.5%
CCc1nnc(NC(=O)CSc2nnc(C)n2Cc2ccccc2)s1 | 11.4% | -2.4% | i | -11.0% | ? | -9.8%
CCc1ccc(NC(=O)C2(c3ccccc3)CC2(Cl)Cl)cc1 (centres undefined) | 37.1% | 23.1µM* | i | 8.8% | i | ?
CN(C)c1ccc(C=O)cc1[N+](=O)[O-] | . | . | i | . | i | .
CCCCC(=O)Nc1ccc(C(=O)Nc2ccc(S(=O)(=O)Nc3ccc(C)cc3)cc2)cc1 | ? | -0.6% | i | 11.2µM* | i | 0.7%
CCN(CC)CCNCc1ccc(-c2ccc(Cl)cc2)o1 | 7.94µM* | 0.5% | i | 0.3% | i | -0.9%
CCn1c(CSCc2ccc(Cl)cc2)n[nH]c1=S | 2.24µM* | -14.6% | i | 7.08µM* | i | ?
Cc1cccc(N2CCN(C(=O)CCCn3c(=O)c4cccn4c4cccnc43)CC2)c1C | 5.9% | ? | i | -2.8% | ? | -14.9%
O=C(COc1ccc(F)cc1)OCc1cc(=O)n2nc(C3CCCCC3)sc2n1 | . | . | i | . | i | .

Source: PubChem BioAssay (National Center for Advancing Translational Sciences (NCATS))
